# Experimental data published in PubChem BioAssay (NCI).
# This is part of a sample that, as a whole, favours compounds with a hit. Of some 79,000 tested, about 15% had one in any assay. A number with no mark means an inactive call. Active and inactive are the calls of the source. Cut-off read from the data, not from the text of the source: active = growth inhibition above about 70%; inactive = the rest.
# Columns and labels:
# [1] = NCI Yeast Anticancer Drug Screen. Data for the rad50 strain (AID 155);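 note: 0% = growth of vehicle-only cultures of the same strain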; conditions: S. cerevisiae rad50 strain growth inhibition, hits give high values
# How it was run: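 Growth of the mutant yeast was measured after compound exposure and referenced to vehicle-treated cultures.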
# [2] = NCI Yeast Anticancer Drug Screen. Data for the mec2-1 strain (AID 157); conditions: S. cerevisiae mec2-1 strain, hits give high values
# How it was run: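 Mutant yeast (mec2-1) grown with compound; growth inhibition relative to vehicle control reported.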
# [3] = NCI Yeast Anticancer Drug Screen. Data for the sgs1 mgt1 strain (AID 161);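 note: 0% = growth of cultures given vehicle only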; conditions: S. cerevisiae sgs1 mgt1 strain, hits give high values
# How it was run: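 Compounds are added to genetically altered yeast, and growth is compared with cultures given vehicle alone to give percent inhibition.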
# [4] = NCI Yeast Anticancer Drug Screen. Data for the cln2 rad14 strain (AID 165);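 note: 0% = growth equal to vehicle treated cultures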; conditions: S. cerevisiae cln2 rad14 strain, hits give high values
# How it was run: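 Readout is yeast growth inhibition versus vehicle-treated controls, using a strain with cln2 and rad14 alterations exposed to compound.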
# [5] = NCI Yeast Anticancer Drug Screen. Data for the bub3 strain (AID 167); conditions: S. cerevisiae bub3 mutant strain, hits give high values
# How it was run: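 Whole-cell yeast assay. The mutant strain was incubated with compounds, and growth inhibition was determined by comparison with vehicle-treated cells.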
# [6] = NCI Yeast Anticancer Drug Screen. Data for the mlh1 rad18 strain (AID 175); conditions: S. cerevisiae mlh1 rad18 strain growth inhibition, hits give high values
# How it was run: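 Genetically defined yeast (DNA repair-deficient) exposed to compounds; growth inhibition determined relative to vehicle.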
# [7] = at 5.0 µM (retest, dose inferred, filed as 0.5)
# [8] = at 50.0 µM (retest, dose inferred, filed as 5.0)
Structure (SMILES),"growth inhibition [1, 7]","growth inhibition [1, 8]",growth inhibition ([1]; at 50.0 µM),"growth inhibition [2, 7]","growth inhibition [2, 8]",growth inhibition ([2]; at 50.0 µM),"growth inhibition [3, 7]","growth inhibition [3, 8]",growth inhibition ([3]; at 50.0 µM),"growth inhibition [4, 7]","growth inhibition [4, 8]",growth inhibition ([4]; at 50.0 µM),"growth inhibition [5, 7]","growth inhibition [5, 8]",growth inhibition ([5]; at 50.0 µM),"growth inhibition [6, 7]","growth inhibition [6, 8]",growth inhibition ([6]; at 50.0 µM)
Cc1ccc(NC(=S)SCc2ccc(Cl)cc2)cc1C,12%,94% (active),94.9% (active),-5%,60%,98.2% (active),1%,94% (active),98% (active),-4%,34%,86.8% (active),18%,68%,97.5% (active),1%,82% (active),98.6% (active)
CCCCCCCCCCOC(=O)c1cccnc1,5%,86% (active),-5.45%,0%,52%,39.3%,7%,74% (active),30.6%,3%,34%,-1.4%,8%,91% (active),78.2% (active),9%,87% (active),80.5% (active)
CCCCCCCCC1(OCCCS(=O)(=O)O)COc2ccccc2OCCOCCOc2ccccc2OC1,-13%,87% (active),97.9% (active),-4%,74% (active),87% (active),-6%,73% (active),97.9% (active),-4%,73% (active),93.6% (active),-8%,80% (active),96% (active),-7%,87% (active),95.2% (active)
O=C(O)/C=C/c1ccc2c(c1)CC1(Cc3ccccc3C1)C2,27%,82% (active),45.6%,40%,90% (active),66.2%,84% (active),87% (active),73% (active),64%,93% (active),83.3% (active),85% (active),92% (active),78.5% (active),67%,88% (active),80% (active)
CN1CC[C@@H](c2ccccc2)[C@@H](O)C1,0%,-11%,6.3%,4%,-4%,12%,2%,-10%,49.1%,-3%,-11%,-1.15%,0%,-3%,3.5%,-1%,-29%,9.55%
Oc1cc(-[n+]2ccc3ccccc3c2)c(O)c2ccccc12,10%,70% (active),44.2%,-1%,27%,39.2%,11%,45%,15.6%,-4%,-10%,-20.8%,24%,72% (active),64.5%,16%,46%,54.1%
CCC1(CC(=O)O)OCCc2c1[nH]c1c(C)c(Cl)ccc21 (centres undefined),10%,99% (active),95.7% (active),1%,99% (active),98.1% (active),2%,97% (active),97.8% (active),-2%,96% (active),97.2% (active),-4%,96% (active),95.8% (active),-1%,97% (active),97.5% (active)
O=C1C2Nc3ccccc3SC2C(=O)N1c1ccccc1C(F)(F)F (centres undefined),3%,35%,73.8% (active),3%,11%,12.5%,16%,24%,47.4%,2%,11%,46.5%,-1%,29%,13.7%,7%,44%,73.2% (active)
Nc1cc(Br)c2cccnc2c1O,81% (active),98% (active),97.2% (active),44%,98% (active),94.7% (active),67%,98% (active),98% (active),28%,98% (active),94.2% (active),35%,98% (active),93.7% (active),86% (active),98% (active),95.7% (active)
COc1ccc(C(=O)C(Br)CS(=O)(=O)c2ccc(C)cc2)cc1 (centres undefined),56%,99% (active),99% (active),36%,99% (active),99.4% (active),71% (active),99% (active),99.4% (active),18%,98% (active),97.8% (active),47%,98% (active),99.1% (active),48%,98% (active),99% (active)
CN(Cc1cc(Cl)cc(Cl)c1)CC(C(=O)c1ccccc1)c1ccccc1 (centres undefined),21%,86% (active),81.7% (active),13%,90% (active),96.5% (active),57%,96% (active),93.3% (active),3%,85% (active),50.3%,14%,94% (active),41.5%,29%,91% (active),97.3% (active)
COc1ccc(/C(Cl)=C(\C=O)c2ccc(Cl)cc2)cc1OC,6%,61%,4.15%,-8%,35%,13.4%,-17%,56%,21.6%,7%,49%,0.1%,4%,70% (active),13.6%,-5%,68%,24.1%
Cc1ccc(N2C(=O)C(C)SC2=S)cc1Cl (centres undefined),2%,-4%,86.2% (active),-1%,-1%,51.9%,1%,-25%,94.7% (active),-2%,-2%,13.7%,-4%,1%,48%,-5%,1%,93.5% (active)
CCCCN(CCCC)CC(O)Cc1cc2ccccc2c2ccccc12 (centres undefined),0%,65%,90.7% (active),1%,44%,48.6%,-4%,92% (active),99.1% (active),-7%,42%,62.6%,0%,47%,94.4% (active),18%,91% (active),98.4% (active)
O=C1OC(c2ccccc2)N/C1=C\c1ccc2c(c1)OCO2 (centres undefined),34%,53%,-45.7%,17%,20%,-53.1%,22%,24%,-8.55%,11%,21%,3.55%,22%,19%,-14.7%,18%,26%,-6.95%
[O-]/[N+](O)=C\c1ccccn1,-2%,-13%,5.75%,2%,-8%,6.55%,-5%,-9%,-0.75%,-2%,-10%,-57.6%,1%,0%,-8.4%,0%,-10%,37.1%
Clc1ccnc2c1ccc1c(Cl)ccnc12,8%,53%,43.6%,-17%,2%,26.4%,1%,12%,20.7%,5%,-10%,13.9%,-74%,10%,40.6%,3%,15%,45.9%
CC(C)CC(C(=O)SCC(C)N1CCCC1)c1ccccc1 (centres undefined),0%,35%,48%,8%,33%,36.1%,26%,56%,49.6%,12%,43%,71.4% (active),15%,59%,51.8%,11%,37%,59.2%
